6 compounds from PubChem BioAssay (NCATS) can be followed below.

Assay [1] addresses Lysosomal acid glucosylceramidase (Homo sapiens) (UniProt P04062). Briefly: Glucocerebrosidase-p2 (AID 348; in the data active = potency below about 10 µM; note: potency is the fitted concentration of half-maximal effect). Conditions: purified GBA, blue fluorogenic substrate, 40 min. A digest of the protocol:
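Normal human glucocerebrosidase (0.2 nM) with blue fluorogenic substrate (80 uM final) in citrate/phosphate pH 5.9 with 10mM sodium taurocholate, 0.01% tween-20; 40 min RT, NaOH/glycine stop; fluorescence Ex 365/Em 440; AC50 from a titration from 0.6 nM upwards.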

Assay [2] is described as follows: AP1 Signaling Pathway (AID 357; active = well fitted curve in either direction with a large enough effect, not every such curve was filed as active;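 note: ME-180 reporter cells stimulated with EGF at its EC50 level; % is set by controls: 0 for no effect and ±100 for the full control effect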). Conditions: ME-180 AP-1-bla reporter, EGF-induced, beta-lactamase ratio, 5 h; at 7.69 µM (top of the series) unless noted. The essentials: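 Titration-series screen for positive or negative modulators of EC50 EGF-induced signaling in ME-180 cells carrying an AP-1-driven beta-lactamase reporter. After 5 hours at 37 degrees Celsius, CCF4 460nm/530nm emission ratio gave %Activity; AC50 values derived.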

The target in assay [3] is Cytochrome P450 1A2 (Homo sapiens) (UniProt P05177). Briefly: p450-cyp1a2 (AID 410; calls by dose curve; note: potency is the fitted concentration of half-maximal effect). A digest of the protocol: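 Read-out is luminescence from luciferin produced by CYP1A2 demethylation of Luciferin-ME (100uM, at Km). Detection reagent stopped the 60 min NADPH-dependent reaction; signals were normalized to 57 uM furafylline.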
Sequence of Cytochrome P450 1A2 (Homo sapiens) (P05177 whole entry, looked up): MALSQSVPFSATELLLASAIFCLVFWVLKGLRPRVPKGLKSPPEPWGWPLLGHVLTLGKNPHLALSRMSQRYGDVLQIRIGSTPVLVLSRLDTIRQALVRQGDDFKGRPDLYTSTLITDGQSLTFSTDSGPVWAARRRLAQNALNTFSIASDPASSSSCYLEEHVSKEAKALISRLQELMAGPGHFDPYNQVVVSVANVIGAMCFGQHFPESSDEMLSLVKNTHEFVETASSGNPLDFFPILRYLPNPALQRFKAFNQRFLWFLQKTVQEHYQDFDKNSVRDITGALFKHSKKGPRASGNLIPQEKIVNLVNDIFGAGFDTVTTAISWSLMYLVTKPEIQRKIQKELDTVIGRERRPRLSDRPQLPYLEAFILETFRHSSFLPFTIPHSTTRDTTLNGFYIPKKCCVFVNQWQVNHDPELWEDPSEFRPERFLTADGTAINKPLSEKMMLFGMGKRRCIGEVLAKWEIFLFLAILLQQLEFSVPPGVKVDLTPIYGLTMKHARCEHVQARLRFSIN
Assay [4] in a line: Stat Signaling Pathway (AID 446; active = well fitted curve in either direction with a large enough effect, not every such curve was filed as active;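 note: ME-180 cervical cancer cells given 40 pM IL-6 alongside compound; SIE-controlled beta-lactamase reporter measured as 460/530 nm FRET emission ratio; % is set by controls: 0 for no effect and ±100 for the full control effect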). Conditions: ME-180 (cervical carcinoma) SIE beta-lactamase reporter, IL-6 stimulated, 5 h; at 7.69 µM (top of the series) unless noted. The essentials:
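Overnight-plated ME-180 cells bearing a STAT Inducible Element beta-lactamase reporter; 5 h co-exposure to compound and 40 pM IL-6; values normalized to 300 pM IL-6 and 125 nM JAK inhibitor controls.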

Assay [5] concerns the target Glucocorticoid receptor (Homo sapiens) (UniProt P04150). Briefly: GR-GFP Redistribution (AID 450;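 active = compounds whose dose series gives a full or clear partial fitted curve of increased nuclear translocation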; note: potency is the fitted concentration of half-maximal effect). Conditions: U2OS GR-GFP nuclear translocation, laser cytometry, 2 h.
The target in assay [6] is Mitogen-activated protein kinase 10 (Mus musculus) (UniProt Q61831). Briefly: JNK3 AlphaScreen Assay (AID 530; active = well fitted curve in either direction with a large enough effect, not every such curve was filed as active;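 note: kinase came from lysate of stimulated human HepG2 cells; signal reports phosphorylation of biotinylated GST-cJun 1-79 at Ser73 with 10 µM ATP; % is set by controls: 0 for no effect and ±100 for the full control effect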). The essentials:
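HepG2 lysate (IL-1b/TNFa pre-activated) + biotin-GST-cJun 1-79 + anti-pSer73 cJun; cpd titration, 15 min RT; ATP 10 uM start; Tris pH 7.6, MgCl2, DTT, vanadate; beads in EDTA buffer; AlphaScreen.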
(Alpha assays give light when donor and acceptor beads are brought close together.)

Assay [7] has as its target 3',5'-cyclic-AMP phosphodiesterase 4B (Homo sapiens) (UniProt Q07343). Briefly: qHTS Assay for Inhibitors of PDE-IV (AID 607; active = well fitted activation curve with a large enough effect in the main read-out, with a control signal flat, not every such curve was filed as active; note: % of control where 0% means no effect). A digest of the protocol:
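Live HEK293 cells with a modified cyclic nucleotide-gated (CNG) channel report intracellular cAMP via membrane-potential dye fluorescence (ex 535/em 590 nm). Endogenous PDE-IV was targeted. Compounds were tested at up to 22.9 uM final; RO 20-1724 100 uM served as control.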
On the technique in general: In qHTS, concentration-response curves come from the screen itself.

Assay [8] has as its target Cytochrome P450 3A4 (Homo sapiens) (UniProt P08684). Nature of the assay: qHTS Assay for Inhibitors and Substrates of Cytochrome P450 3A4 (AID 884). Note: nearly all actives have a fitted effect of over 50% in size. Note: potency is the fitted concentration of half-maximal effect. A digest of the protocol: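 Luminescent readout of luciferin produced by CYP3A4 (20 nM) dealkylation of Luciferin-PPXE, 25 uM (its KM). NADPH-driven reaction ran 60 min at RT after 10 min compound preincubation; data scaled to 57 uM ketoconazole as 100% inhibition.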

The target is the same in assay [9]. Nature of the assay: qHTS Assay for Activators of Cytochrome P450 3A4 (AID 885). Note: nearly all actives have a fitted effect of over 65% in size. The essentials: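 Using 20nM recombinant human CYP3A4 in potassium phosphate (200mM), substrate Luciferin-PPXE at 25uM, luminescent luciferin detection followed a 60-min RT NADPH reaction; data scaled to 57 uM ketoconazole.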
Assay [10] is described as follows: Confirmation and Secondary Assay for Modulators of Hemoglobin Beta Chain Splicing at IVS2 705 locus (AID 930).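 Note: HeLa cells stably expressing the EGFP-705 splicing reporter; GFP fluorescence per well restored by corrected splicing of the IVS2-705 intron in EGFP; % of control where 0% means no effect.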 A digest of the protocol:
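Stable HeLa line with EGFP disrupted by mutant beta-globin intron 2 (705). Overnight attachment, then 2 days of compound at 37C, 5% CO2. Signal: peak GFP intensity summed over objects 5-250 µm.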

Assay [11] in a line: qHTS Assay for Lipid Storage Modulators (AID 1519; calls by dose curve). Conditions: Drosophila S3 cells, BODIPY lipid droplet/cell ratio, laser cytometry, cells loaded with oleic acid; for activity change, negative = inhibition: at 57.5 µM (top of the series). A digest of the protocol: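 Cells seeded at 5,000 per well were treated with compounds over a concentration series and loaded with oleic acid (400 uM, as added). Lipid droplet fluorescence (488 nm excitation, 500-530 nm channel) was read by laser-scanning cytometry and normalized to 20 uM Triacsin C.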

For assay [12], the target named is Ubiquitin carboxyl-terminal hydrolase 1 (Homo sapiens) (UniProt O94782). Nature of the assay: Inhibitors of USP1/UAF1: Pilot qHTS (AID 504865). Note: nearly all actives have a fitted effect of over 35% in size. Note: potency is the fitted concentration of half-maximal effect. A digest of the protocol: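 USP1/UAF1 complex at 1 nM preincubated 15 min at room temperature with compound, then Ub-Rho substrate added at 150 nM final. Fluorescence (480/540 nm) read kinetically in 50 mM HEPES pH 7.8, 0.5 mM EDTA, 1 mM TCEP, 0.1 mg/ml BSA, 0.01% Tween-20.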
Sequence of Ubiquitin carboxyl-terminal hydrolase 1 (Homo sapiens) (O94782 whole entry, looked up): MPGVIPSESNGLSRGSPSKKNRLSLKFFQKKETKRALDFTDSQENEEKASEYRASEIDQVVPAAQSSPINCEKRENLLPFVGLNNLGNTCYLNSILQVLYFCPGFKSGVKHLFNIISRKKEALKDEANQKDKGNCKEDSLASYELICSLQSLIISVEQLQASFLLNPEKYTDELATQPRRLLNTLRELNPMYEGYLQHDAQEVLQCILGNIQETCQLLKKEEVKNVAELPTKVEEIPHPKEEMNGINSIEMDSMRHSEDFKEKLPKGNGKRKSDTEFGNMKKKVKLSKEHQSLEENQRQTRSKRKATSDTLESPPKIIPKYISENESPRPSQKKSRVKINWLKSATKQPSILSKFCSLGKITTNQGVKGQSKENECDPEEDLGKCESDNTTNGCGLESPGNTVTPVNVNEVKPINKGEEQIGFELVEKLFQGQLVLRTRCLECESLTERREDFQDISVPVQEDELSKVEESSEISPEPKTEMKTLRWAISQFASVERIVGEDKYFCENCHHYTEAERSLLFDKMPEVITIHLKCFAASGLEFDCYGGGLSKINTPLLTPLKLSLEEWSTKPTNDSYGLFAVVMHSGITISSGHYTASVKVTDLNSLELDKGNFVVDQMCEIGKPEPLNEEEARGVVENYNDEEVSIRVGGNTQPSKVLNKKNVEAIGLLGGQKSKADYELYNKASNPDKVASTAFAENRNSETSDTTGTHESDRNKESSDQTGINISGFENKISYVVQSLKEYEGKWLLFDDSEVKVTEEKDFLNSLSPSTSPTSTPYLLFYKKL

Assay [13] concerns the target Rap guanine nucleotide exchange factor 3 (Homo sapiens) (UniProt O95398). Briefly: Confirmatory qHTS for antagonist of cAMP-regulated guanine nucleotide exchange factor 3 (EPAC1) (AID 1645880).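 Note: plate controls were DMSO only for no effect and full effect of the ATA control for full effect; nearly all actives have a fitted effect of over 55% in size.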 The essentials:
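Released BODIPY-GDP fluoresces less than Rap1-bound BODIPY-GDP; the signal is followed at 480/540 nm at 5-min intervals over 30 min, after 5 min at room temperature. Reactions contain 100 nM EPAC1, 250 nM RAP1B-BODIPY-GDP and 50 uM GDP; results are normalized to ATA and DMSO.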

In assay [14] the target is Rap guanine nucleotide exchange factor 4 (Homo sapiens) (UniProt Q8WZA2). Briefly: Confirmatory qHTS for antagonist of cAMP-regulated guanine nucleotide exchange factor 4 (EPAC2) (AID 1645885). Note: % is set by controls: 0 for no effect and ±100 for the full control effect; nearly all actives have a fitted effect of over 25% in size.
Sequence of Rap guanine nucleotide exchange factor 4 (Homo sapiens) (Q8WZA2 whole entry, looked up): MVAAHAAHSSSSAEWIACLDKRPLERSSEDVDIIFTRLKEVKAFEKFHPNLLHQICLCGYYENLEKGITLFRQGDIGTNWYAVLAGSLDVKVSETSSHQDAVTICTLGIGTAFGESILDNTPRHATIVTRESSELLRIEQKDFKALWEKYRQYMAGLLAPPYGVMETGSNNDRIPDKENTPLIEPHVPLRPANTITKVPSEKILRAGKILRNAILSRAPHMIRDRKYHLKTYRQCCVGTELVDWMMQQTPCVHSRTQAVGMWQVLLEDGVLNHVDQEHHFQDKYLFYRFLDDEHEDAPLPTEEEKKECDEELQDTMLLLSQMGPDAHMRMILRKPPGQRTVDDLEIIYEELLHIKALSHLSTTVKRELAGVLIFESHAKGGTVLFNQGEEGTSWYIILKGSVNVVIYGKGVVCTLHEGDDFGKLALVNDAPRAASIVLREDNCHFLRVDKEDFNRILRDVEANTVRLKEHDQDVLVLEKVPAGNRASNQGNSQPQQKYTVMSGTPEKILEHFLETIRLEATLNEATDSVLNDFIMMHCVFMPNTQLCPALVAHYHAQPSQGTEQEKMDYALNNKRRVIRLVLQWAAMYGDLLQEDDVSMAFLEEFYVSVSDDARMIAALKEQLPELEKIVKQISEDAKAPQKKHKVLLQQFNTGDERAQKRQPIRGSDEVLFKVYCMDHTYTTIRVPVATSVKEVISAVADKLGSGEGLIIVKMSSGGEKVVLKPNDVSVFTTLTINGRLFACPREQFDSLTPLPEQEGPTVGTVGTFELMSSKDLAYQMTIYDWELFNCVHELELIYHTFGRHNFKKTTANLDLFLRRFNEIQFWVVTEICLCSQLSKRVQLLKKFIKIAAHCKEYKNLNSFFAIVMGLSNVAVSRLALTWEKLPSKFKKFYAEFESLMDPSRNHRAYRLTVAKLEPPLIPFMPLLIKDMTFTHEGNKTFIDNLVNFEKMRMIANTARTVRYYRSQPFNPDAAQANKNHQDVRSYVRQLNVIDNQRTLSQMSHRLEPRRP
Assay [15] in a line: NFAT Signaling Pathway (AID 444; active = well fitted curve in either direction with a large enough effect, not every such curve was filed as active;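 note: carbachol stimulus at about its EC50 of 1 µM final; % is set by controls: 0 for no effect and ±100 for the full control effect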). Conditions: Jurkat NFAT-bla M1, carbachol, beta-lactamase ratio, 5 h; at 7.69 µM (top of the series) unless noted. The essentials:
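Jurkat cells with NFAT-driven β-lactamase reporter and co-expressed M1 receptor, stimulated with carbachol (final 1 uM, ~EC50), compound titration, 5 h at 37 °C. CCF4 loaded 1 h at RT; 460/530 nm ratio gave %activity and AC50.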

Assay [16] concerns the target Glucocorticoid receptor (Homo sapiens) (UniProt P04150). Briefly: GR-EFC Redistribution (AID 451; calls by dose curve; note: potency is the fitted concentration of half-maximal effect). Conditions: CHO-K1 GR-EFC translocation, beta-gal luminescence, 2 h. The essentials: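 CHO-K1 cells expressing nuclear EA and GR-ED fragments of b-gal; compounds titrated up to 46 uM final, 2 h at 37 C. GR nuclear translocation read as complemented b-gal luminescence after 1 h RT detection.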

Assay [17] is described as follows: Confirmation and Secondary Assay for Modulators of Hemoglobin Beta Chain Splicing at IVS2 654 locus (AID 910).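 Note: HeLa cells stably carrying EGFP split by mutant beta-globin IVS2-654 intron; % of control where 0% means no effect.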 A digest of the protocol:
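HeLa cells stably expressing EGFP interrupted by β-globin IVS2-654 intron, seeded overnight in Opti-MEM/2% FCS, then treated 2 days at 37 °C. Restored splicing read as total peak GFP intensity per well by laser scanning cytometry (488 nm excitation, 500–520 nm emission); 500 nM antisense PNA as control.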

The target in assay [18] is Rap guanine nucleotide exchange factor 3 (Homo sapiens) (UniProt O95398). Nature of the assay: Confirmatory qHTS for agonist of cAMP-regulated guanine nucleotide exchange factor 3 (EPAC1) (AID 1645881).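 Note: EPAC1 catalysed release of BODIPY-GDP from Rap1B seen as fluorescence loss; 100% = effect of cAMP agonist control; nearly all actives have a fitted effect of over 75% in size.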
Sequence of Rap guanine nucleotide exchange factor 3 (Homo sapiens) (O95398 whole entry, looked up): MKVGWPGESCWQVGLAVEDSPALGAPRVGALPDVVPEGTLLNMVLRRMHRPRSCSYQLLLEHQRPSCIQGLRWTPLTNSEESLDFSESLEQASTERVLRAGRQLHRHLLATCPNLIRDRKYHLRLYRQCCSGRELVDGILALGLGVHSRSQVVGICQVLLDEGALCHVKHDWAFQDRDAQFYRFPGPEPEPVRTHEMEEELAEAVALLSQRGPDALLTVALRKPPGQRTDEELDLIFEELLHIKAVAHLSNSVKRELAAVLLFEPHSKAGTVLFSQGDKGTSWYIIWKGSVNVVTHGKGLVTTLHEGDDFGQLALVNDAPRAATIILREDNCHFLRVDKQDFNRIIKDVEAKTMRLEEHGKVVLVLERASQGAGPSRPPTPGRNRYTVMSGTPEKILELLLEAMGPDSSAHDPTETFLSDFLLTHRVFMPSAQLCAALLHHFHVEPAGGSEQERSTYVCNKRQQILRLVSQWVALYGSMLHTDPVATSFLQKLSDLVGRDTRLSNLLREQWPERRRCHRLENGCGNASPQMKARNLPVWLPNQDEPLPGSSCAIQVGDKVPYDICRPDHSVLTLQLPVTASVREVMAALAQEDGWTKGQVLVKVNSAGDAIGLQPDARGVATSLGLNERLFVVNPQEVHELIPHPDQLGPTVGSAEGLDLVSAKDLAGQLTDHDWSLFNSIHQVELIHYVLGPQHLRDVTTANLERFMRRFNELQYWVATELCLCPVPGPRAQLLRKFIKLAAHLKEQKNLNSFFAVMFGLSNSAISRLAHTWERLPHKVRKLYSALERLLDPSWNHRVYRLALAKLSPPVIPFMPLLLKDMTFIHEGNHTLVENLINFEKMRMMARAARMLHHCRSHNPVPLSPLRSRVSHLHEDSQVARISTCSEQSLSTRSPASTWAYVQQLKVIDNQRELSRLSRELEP
Assay [19] has as its target Rap guanine nucleotide exchange factor 4 (Homo sapiens) (UniProt Q8WZA2). Briefly: Confirmatory qHTS for agonist of cAMP-regulated guanine nucleotide exchange factor 4 (EPAC2) (AID 1645884).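 Note: nucleotide exchange releases bodipy-GDP from Rap1 and this lowers its fluorescence; % is set by controls: 0 for no effect and ±100 for the full control effect; nearly all actives have a fitted effect of over 65% in size.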
The mark [20] stands for this setting: measured here: cell count channel max response.
[21] abbreviates: measured here: lipid channel max response.

Results filed as inconclusive are left out. Calls of active or inactive are those of the source. Unless noted, calls come from the whole dose curve; as a rule, active = well fitted curve in the direction sought with a large enough effect; inconclusive = small, poorly fitted or top-dose-only effect, or another doubt; inactive = no such curve, though single readings can be large; an effect the other way counts as inactive or inconclusive. Where only a bound is given, the exact number is not on record here.

Sequence of Glucocorticoid receptor (Homo sapiens) (P04150 whole entry, looked up, the tested form may be a part): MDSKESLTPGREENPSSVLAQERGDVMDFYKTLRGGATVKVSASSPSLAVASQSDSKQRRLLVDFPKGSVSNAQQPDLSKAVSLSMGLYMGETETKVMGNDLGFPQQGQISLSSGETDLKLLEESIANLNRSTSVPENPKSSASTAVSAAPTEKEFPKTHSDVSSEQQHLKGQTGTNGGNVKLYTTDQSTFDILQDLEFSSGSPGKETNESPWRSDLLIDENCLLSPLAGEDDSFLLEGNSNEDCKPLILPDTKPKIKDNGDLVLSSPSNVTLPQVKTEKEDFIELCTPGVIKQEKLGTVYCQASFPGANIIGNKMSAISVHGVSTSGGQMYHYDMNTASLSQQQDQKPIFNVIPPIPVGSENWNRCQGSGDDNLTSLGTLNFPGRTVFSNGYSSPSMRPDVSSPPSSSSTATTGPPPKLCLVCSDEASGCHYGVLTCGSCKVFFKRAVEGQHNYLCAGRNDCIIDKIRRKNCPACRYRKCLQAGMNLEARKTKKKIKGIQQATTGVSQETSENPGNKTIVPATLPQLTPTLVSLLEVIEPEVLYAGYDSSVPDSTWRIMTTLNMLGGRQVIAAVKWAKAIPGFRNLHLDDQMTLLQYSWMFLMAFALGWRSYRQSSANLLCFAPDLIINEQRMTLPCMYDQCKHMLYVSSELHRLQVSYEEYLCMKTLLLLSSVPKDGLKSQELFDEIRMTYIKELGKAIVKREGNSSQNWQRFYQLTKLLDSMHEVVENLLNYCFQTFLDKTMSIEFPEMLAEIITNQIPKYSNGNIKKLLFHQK
Sequence of Cytochrome P450 3A4 (Homo sapiens) (P08684 whole entry, looked up): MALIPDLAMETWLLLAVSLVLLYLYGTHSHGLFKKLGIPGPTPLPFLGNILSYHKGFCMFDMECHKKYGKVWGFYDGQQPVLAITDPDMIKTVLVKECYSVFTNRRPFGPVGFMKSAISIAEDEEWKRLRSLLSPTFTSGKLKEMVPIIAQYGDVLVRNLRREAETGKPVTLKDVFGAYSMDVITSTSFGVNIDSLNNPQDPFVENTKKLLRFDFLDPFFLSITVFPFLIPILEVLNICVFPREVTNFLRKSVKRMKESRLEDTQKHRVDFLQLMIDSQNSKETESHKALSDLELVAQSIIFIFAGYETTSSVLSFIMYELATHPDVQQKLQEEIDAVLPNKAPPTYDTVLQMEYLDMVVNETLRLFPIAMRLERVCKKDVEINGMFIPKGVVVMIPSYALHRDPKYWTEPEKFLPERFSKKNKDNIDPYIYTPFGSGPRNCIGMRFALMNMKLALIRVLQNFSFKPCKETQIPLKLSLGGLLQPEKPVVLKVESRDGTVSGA
Sequence of Lysosomal acid glucosylceramidase (Homo sapiens) (P04062 whole entry, looked up): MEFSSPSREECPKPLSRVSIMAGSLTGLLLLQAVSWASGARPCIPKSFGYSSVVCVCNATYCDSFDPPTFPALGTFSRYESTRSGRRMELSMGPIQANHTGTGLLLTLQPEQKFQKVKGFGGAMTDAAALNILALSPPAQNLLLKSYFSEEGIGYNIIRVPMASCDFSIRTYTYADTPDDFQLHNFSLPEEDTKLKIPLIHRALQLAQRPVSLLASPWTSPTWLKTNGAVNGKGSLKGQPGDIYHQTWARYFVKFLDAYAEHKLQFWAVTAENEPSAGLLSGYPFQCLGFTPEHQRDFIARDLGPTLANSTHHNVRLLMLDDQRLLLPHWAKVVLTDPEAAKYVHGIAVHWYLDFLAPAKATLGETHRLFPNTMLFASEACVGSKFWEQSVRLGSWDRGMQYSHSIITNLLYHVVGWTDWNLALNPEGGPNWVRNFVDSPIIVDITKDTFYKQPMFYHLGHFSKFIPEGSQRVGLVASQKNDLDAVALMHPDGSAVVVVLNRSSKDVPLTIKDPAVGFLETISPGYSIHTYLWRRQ

Regarding `COc1cccc(-c2nc(Nc3ccncc3)c3ccccc3n2)c1`, the Potency in assay [1] was 2.53 µM (active); in assay [3], 0.794 µM (active); in [5], > 46 µM (inactive); in assay [8] it was 2.51 µM (active); in assay [12], 39.8 µM (active). Also, the activity change, negative = inhibition in assay [2] was -6.31% (inactive); in [11] it was -7.83% (inactive). Besides, the activity, negative = inhibition in assay [4] was -15.1% (inactive). Further, the Potency entry in [6], in assay [7], in [9], in assay [13] and in assay [14] was “inactive” in each case. Further, the result in assay [10] was inactive. Also, the max response is -14.4% in assay [11] (setting [20]) and -19.7% in assay [11] (setting [21]).
Regarding `CN(Cc1ccco1)c1nc(-c2ccccc2Cl)nc2ccccc12`, the activity change, negative = inhibition in assay [2] was 16.9% (inactive); in assay [15], -23.4% (inactive); in assay [11], 11.9% (inactive). For the same compound, in assay [4], the activity, negative = inhibition is 21.7% (inactive). Further, the Potency in assay [5] and in [16] was > 46 µM (inactive) in each case. Moreover, the Potency result in assay [6], in assay [17], in assay [13], in assay [18] and in assay [19] was “inactive” each time. In addition, in [10], the compound was called inactive. In addition, the values for the max response in assay [11] (setting [20]) and in [11] (setting [21]) were 14.1% and 24.3%, respectively.
Turning to `O=C(O)c1cc(O)c2c(c1)C(=O)c1cc(O)cc(O)c1C2=O`, the Potency result in [9], in assay [17], in assay [18], in assay [19] and in assay [14] was “inactive” in each case. Moreover, in assay [10], the call was inactive. Moreover, in assay [11], the activity change, negative = inhibition is 8.22% (inactive). The max response in assay [11] (setting [20]) is 22.4%; in assay [11] (setting [21]), 36.4%. Moreover, in assay [12], the Potency is 56.2 µM (active).
Take `NCC1OC(n2cnc3c(=O)[nH]c(N)nc32)C(O)C1O` (centres undefined): the Potency entry in assay [17], in [12], in assay [13], in assay [18], in assay [19] and in assay [14] was “inactive” in each case. The compound was called inactive in assay [10]. In assay [11], the activity change, negative = inhibition was 2.55% (inactive). Moreover, the max response in assay [11] (setting [20]) is -3.82%; in assay [11] (setting [21]), -2.83%.
In the case of `COc1cc(-c2coc3cc(OCc4ccccc4)c(OC)c(O)c3c2=O)cc(O)c1OC`, the Potency entry in assay [9], in assay [13], in assay [18], in assay [19] and in assay [14] was “inactive” throughout. In addition, in assay [11], the activity change, negative = inhibition was -4.72% (inactive). Further, the max response in assay [11] (setting [20]) is -3.67%; in assay [11] (setting [21]), -4.66%.
Regarding `COc1ccc(C(=O)O)c(O)c1OC`, the Potency result in [8], in assay [17], in assay [12], in assay [13], in assay [18] and in assay [19] was “inactive” throughout. Moreover, the Potency entry in [14] was “inactive”. In assay [10], the compound was classed as inactive. Further, in [11], the activity change, negative = inhibition is 7.29% (inactive). Also, the max response in [11] (setting [20]) was determined as 8.57%; in [11] (setting [21]), 18.5%.
